Results filed as inconclusive are left out. Where a call stands in place of a potency, no number is given. Activity calls are given as the source filed them. The call rests on the fitted dose curve; in most records, active means well fitted cell-killing curve with a large enough effect in the repeat runs; inconclusive means weak or mixed curves, or effect the other way; inactive means flat fitted curve, though single readings scatter.
Potency means the concentration at half of the fitted maximal effect.

The test can be described thus: qHTS assay to identify small molecule agonists of the estrogen receptor beta (ER-beta) signaling pathway - cell viability counter screen (AID 1259380). Further: nearly all actives have a fitted effect of over 30% in size. To be noted: ER-beta-bla HEK293T viability, CellTiter-Glo luminescence, 16 h; series mostly up to 92.4 µM. From the text:
National Center for Advancing Translational Sciences [NCATS]
NIH Chemical Genomics Center [NCGC]
U.S. Environmental Protection Agency [EPA]
National Institutes of Environmental Health Sciences [NIEHS]
National Toxicology Program [NTP]
U.S. Food and Drug Administration [FDA]
Estrogen receptor (ER), a nuclear hormone receptor, plays an important role in development, metabolic homeostasis and reproduction. Two subtypes of ER, ER-alpha and ER-beta, have similar expression patterns with some uniqueness in both types. Endocrine disrupting chemicals (EDCs) and their interactions with steroid hormone receptors like ER causes disruption of normal endocrine function. To identify the compounds that activate ER signaling, an ER beta-UAS-bla GripTite cell line (Life Technologies, Madison, WI, USA) containing a beta-lactamase reporter gene under the control of an UAS response element was used to screen Tox21 10K compound library. The cytotoxicity of the Tox21 compound library against the ER-beta-bla cell line was tested in parallel by measuring the cell viability using CellTiter-Glo assay in the same wells.
Tox21 Assay Protocol Summary:
ER-beta-UAS-bla HEK293T cells were dispensed at 2,000 cells/5 uL of assay medium containing 2% charcoal stripped FBS per well into black wall/clear-bottom 1536-well plates using a Multidrop Combi (ThermoFisher Scientific, Waltham, MA) dispenser. After the assay plates were incubated at a 37C and 5% CO2 for 6 hr, 23 nL of compounds dissolved in DMSO, positive controls or DMSO only was transferred to the assay plate by a Pintool station (Kalypsys, San Diego, CA). The plates were incubated at 37C and 5% CO2 for 16 hr. Then 1 uL of LiveBLAzerTM B/G FRET substrate was added using a BioRAPTR FRD (Flying Reagent Dispenser, Aurora Discovery, San Diego, CA) and then the plates were incubated at room temperature for 2 hours, and fluorescence intensity was measured by an Envision plate reader (PerkinElmer, Shelton, CT). For cell viability readout that measures cytotoxicity, 4 uL/well of CellTiter-Glo reagent was added into the assay plates using a FRD. After 30 min incubation at room temperature, the luminescence intensity in the plates was measured using a ViewLux (PerkinElmer) plate reader.
(In general: qHTS replaces the single test concentration by a dilution series.)
With `C=CC(C)(O)CC/C=C(\C)CCC=C(C)C` (stereo not given), the Potency result is “inactive”.

Regarding `Oc1ccccc1C=NCc1ccccc1`, the Potency entry was “inactive”.

With `CC(C)=CCCC(C)CCOC=O` (stereo not given), the Potency entry was “inactive”.

As for `COc1cc2c(cc1N)oc1ccccc12`, the Potency result is “inactive”.

Consider `CC(=O)Oc1cc(C(C)C)c(OCCN(C)C)cc1C`, for which the Potency entry is “inactive”.

For `CCC(=O)O[C@]1(C(=O)SCF)[C@H](C)C[C@H]2[C@@H]3C[C@H](F)C4=CC(=O)C=C[C@]4(C)[C@@]3(F)[C@@H](O)C[C@@]21C`, the Potency result was “inactive”.

Consider `CN1C(=O)CC(c2ccccc2)C1=O` (stereo not given), for which the Potency entry is “inactive”.

For the molecule `CCOC(=O)C(Br)c1ccccc1` (stereo not given), the Potency result was “inactive”.

`O=C(Cl)c1cccc([N+](=O)[O-])c1`: the Potency entry is “inactive”.

`CCCCNCCCC`: the Potency result was “inactive”.

For `Cc1nnc(SCC2=C(C(=O)O)N3C(=O)[C@@H](NC(=O)Cn4cnnn4)[C@H]3SC2)s1`, the Potency entry is “inactive”.

On to `CN(C)CCOc1ccccc1Cc1ccccc1`, for which the Potency was 26.6 µM (active).

On to `Cc1cn([C@@H]2O[C@H](CO)[C@@H](O)[C@@H]2F)c(=O)[nH]c1=O`, for which the Potency result was “inactive”.

Take `CC(C)O`: the Potency entry was “inactive”.

For the molecule `CCCC(CCC)(C(=O)OCC)C(=O)OCC`, the Potency result was “inactive”.

As to `N#Cc1ccc(C(c2ccc(C#N)cc2)n2cncn2)cc1`, the Potency result was “inactive”.

With `ClC(Cl)Cl`, the Potency result is “inactive”.

`O=C(O)c1ccccc1Nc1cc(Cl)ccc1C(=O)O`: the activity change, negative = cytotoxicity was -3.75% [at 19 µM] (inactive).

Turning to `CC1=CC(=O)CC(C)(C)C1=O`, the Potency entry is “inactive”.

As for `COC(=O)c1ccc2cc(C(=O)OC)ccc2c1`, the activity change, negative = cytotoxicity is 0.723% [at 19 µM] (inactive).

For `Cc1ccc([N+](=O)[O-])c(N)c1`, the Potency entry is “inactive”.

As for `O=C1CCCc2ccccc21`, the Potency result is “inactive”.

For `NC1=NCC2c3ccccc3Cc3ccccc3N12` (stereo not given), the Potency result is “inactive”.

For the molecule `CCCCC(=O)O[C@]1(C(=O)CO)[C@H](C)C[C@H]2[C@@H]3CCC4=CC(=O)C=C[C@]4(C)[C@@]3(F)[C@@H](O)C[C@@]21C`, the Potency entry was “inactive”.

As for `COC(=O)C(C)O` (stereo not given), the Potency entry is “inactive”.

On to `CN1CCN(c2c(F)cc3c(=O)c(C(=O)O)cn4c3c2SCC4)CC1`, for which the Potency result was “inactive”.

For the molecule `OCc1ccccc1O`, the Potency result was “inactive”.

Take `COc1ccc(S(=O)(=O)Nc2nnc(CC(C)C)s2)cc1`: the Potency entry was “inactive”.

On to `CCC1(C)NC(=O)NC1=O` (stereo not given), for which the Potency result is “inactive”.

For the molecule `COc1ccccc1N1CCN(CCCNc2cc(=O)n(C)c(=O)n2C)CC1`, the Potency result was “inactive”.

As to `CC(C)S`, the Potency result was “inactive”.

Consider `CCC(=O)c1ccc2c(c1)N(CCCN(C)C)c1ccccc1S2`, for which the Potency is 29.8 µM (active).

`COc1ccc(Nc2ccc(OC)cc2)cc1`: the Potency entry is “inactive”.

For the molecule `CCOC(=O)c1ccccc1O`, the Potency entry is “inactive”.

Take `N#CSCC(=O)O`: the Potency entry is “inactive”.

For `OCCN(CCO)c1ccccc1`, the Potency result is “inactive”.

On to `CC(CNC1CCCCC1)OC(=O)c1ccccc1` (stereo not given), for which the Potency entry was “inactive”.

On to `CCOc1ccc(NS(=O)(=O)c2ccc(N)cc2)nn1`, for which the Potency result is “inactive”.

Turning to `CCCCCOc1ccc(C2SC(=O)NC2=O)cc1OCC` (stereo not given), the Potency is 29.8 µM (active).

With `C=Cc1ccccc1`, the Potency result is “inactive”.

Source of the values: PubChem BioAssay (Tox21).
